# Bioassay records deposited in PubChem BioAssay by National Center for Advancing Translational Sciences (NCATS).
# Rows were chosen to be rich in hits. Some 2.5% of all compounds tested hit in one or more screens of this group.
# Cruzain inh noDet = blocks cruzain activity in detergent-free assay | purified cruzain, Z-FR-AMC fluorescence, no detergent | 200,000 compounds, 2.3% hits | AID 1476 | P25779 | Potency, µM, for inactives: max response, negative = inhibition, usual class: inhibitors;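 note: plate controls were enzyme without inhibitor for no effect and buffer without enzyme for full effect; nearly all actives have a fitted effect of over 40% in size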
# Target sequence (P25779 123-467 limits assumed): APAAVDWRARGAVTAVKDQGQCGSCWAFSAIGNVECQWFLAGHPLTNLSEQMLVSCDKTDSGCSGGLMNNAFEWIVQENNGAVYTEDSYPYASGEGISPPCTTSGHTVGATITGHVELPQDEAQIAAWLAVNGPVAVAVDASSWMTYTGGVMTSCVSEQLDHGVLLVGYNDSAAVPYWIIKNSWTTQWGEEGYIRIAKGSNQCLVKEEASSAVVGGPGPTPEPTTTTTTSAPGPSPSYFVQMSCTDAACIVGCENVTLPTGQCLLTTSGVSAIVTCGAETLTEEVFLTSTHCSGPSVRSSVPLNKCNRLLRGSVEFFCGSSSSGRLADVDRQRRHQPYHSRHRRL
#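 Purified cruzain at 1.5 nM, pre-incubated 15 min with compound at room temperature in 100 mM sodium acetate pH 5.5, 5 mM DTT, 0.00005% Triton X-100. Reaction started with 2 uM Z-FR-AMC; AMC fluorescence increase over 60 s gives rate.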
# Cruzain inh Det = blocks cruzain activity in presence of Triton detergent; 200,000 compounds, 0.43% hits; P25779; purified cruzain, Z-FR-AMC fluorescence, 0.01% Triton; Potency, µM, for inactives: max response, negative = inhibition, usual class: inhibitors;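 note: plate controls were neutral wells for no effect and buffer without enzyme for full effect; nearly all actives have a fitted effect of over 40% in size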
#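 Detergent-containing arm of a paired screen for aggregation-based inhibition: 0.01% Triton X-100 present. Cruzain at 1.5 nM cleaved 2 uM Z-FR-AMC at pH 5.5 with 5 mM DTT; AMC fluorescence gain over 60 s measured activity.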
# The depositor's hits bear a star; ? = inconclusive. Calls come from the whole dose curve; as a rule, active = well fitted curve in the direction sought with a large enough effect; inconclusive = small, poorly fitted or top-dose-only effect, or another doubt; inactive = no such curve, though single readings can be large; an effect the other way counts as inactive or inconclusive. Potency is the fitted concentration of half-maximal effect.
SMILES,Cruzain inh noDet,Cruzain inh Det
CCOC(=O)Nc1ccc2c(CN3CCN(S(=O)(=O)c4ccccc4)CC3)cc(=O)oc2c1,13µM*,-1%
Cc1cc(C)cc(N2CCn3c2nc2c3c(=O)n(CCc3ccccc3)c(=O)n2C)c1,?,-3%
Cc1cc(N=Cc2c(O)n(-c3cccc(Cl)c3)c(=O)c3ccccc23)no1,-4%,-4%
CN1CCN(c2ncc3nc(-c4ccccc4)c(=O)n(C4CC4)c3n2)CC1,25µM*,32µM*
CCCCc1ccc(/C=C2/C(=O)ON=C2c2ccccc2)s1,-6%,-15%
COc1ccccc1Nc1nc(-c2ccccc2)c(CC(=O)O)s1,25µM*,-13%
O=C(Nc1ccc(F)c(Cl)c1)c1cc(S(=O)(=O)NCc2ccc3c(c2)OCO3)ccc1F,-16%,-1%
Cc1ccc(C(=O)NC(=S)N2CCN(c3ccc([N+](=O)[O-])cc3)CC2)cc1,14%,-8%
O=[N+]([O-])c1ccc2c(c1)c(S(=O)(=O)O)cc1nonc12,4%,15%
CNC(=O)c1[nH]cnc1C(=O)Nc1ccccc1C,-6%,2%
Cc1ccc(C2C=C(c3ccc(Cl)cc3)Nc3nc(NC(=O)c4ccco4)nn32)cc1 (stereo not given),2%,-3%
COCCn1c(=O)c(-c2ccc(Cl)cc2)nc2cnc(OC)nc21,16%,-4%
COc1cc(NC(=O)CSc2ncc3c(n2)-c2ccc(Cl)cc2N(Cc2ccccc2)S3(=O)=O)cc(OC)c1,-8%,0%
Cc1ccc(NC(=O)CC2SC(=NCC3CCCO3)NC2=O)cc1Cl (stereo not given),-5%,1%
Cc1cc(NS(=O)(=O)c2ccc(NC(=O)COc3ccccc3Br)cc2)no1,-16%,-19%
Cc1ccc2c(c1)N(C(=O)NCc1ccccc1)CCO2,0%,-2%
COc1ccc(-c2csc(N3C(=O)C4C5c6ccccc6C(c6ccccc65)[C@@H]4C3=O)n2)cc1 (stereo not given in full),10µM*,2%
CCN1/C(=C2\OC(=S)N(C)C2=O)Sc2ccccc21,-8%,5%
Cc1cccc(C2=NN(c3ccc(Br)cc3)[C@@H](C(=O)N3CCOC3=O)[C@@H]2c2ccccc2)c1,18µM*,-10%
OC[C@@H]1[C@@H](c2ccc(F)cc2)C(c2cccc(Cl)c2)=NN1c1ccccc1,32µM*,0%
Cc1ccc(OCC(=O)Nc2cccc(C(=O)OCc3cc(=O)n4c(C)csc4n3)c2)cc1,-3%,-5%
CCOC(=O)COc1nc(N(C)C)nc(N(C)C)n1,4%,12%
CCc1ccccc1NC(=O)C1c2ccccc2Oc2ccccc21,25µM*,-2%
O=Cc1c(Sc2ccccc2)nc2ccccn2c1=O,1%,-10%
COc1cc(C)cc2oc(=O)c(CC(=O)NCCc3ccc(Cl)cc3)c(C)c12,-10%,4%
SMILES,Cruzain inh noDet,Cruzain inh Det
COC(=O)c1c(NC(=O)c2c(OC)cccc2OC)sc2c1CCCC2,6%,-3%
O=S(=O)(Nc1cccc(-c2ccc(N3CCOCC3)nn2)c1)c1ccc(F)cc1F,-13%,-6%
Nc1nc2c(ncn2C2OC(COC(=O)c3ccccc3)C(OC(=O)c3ccccc3)C2OC(=O)c2ccccc2)c(=O)[nH]1 (stereo not given),7.9µM*,-1%
COc1cc(OC)cc(C(=O)Nc2ccc3oc(-c4cccc5c(Br)cccc45)nc3c2)c1,2%,0%
CCOC(=O)C1=C(N)n2c(s/c(=C\c3cccs3)c2=O)=C(C(=O)OCC)C1c1cccs1 (stereo not given),2µM*,-4%
COC(=O)c1nnn(CC(=O)Nc2c(C)cccc2C)c1N,-1%,2%
Cc1ccc(-c2csc(NC(=O)c3ccc(S(=O)(=O)N4CCc5ccccc54)cc3)n2)cc1,5µM*,1%
O=C1N/C(=N\N=C\c2cccs2)SC1Cc1cccc(Cl)c1 (stereo not given),?,-3%
Cc1ccc(NC(=O)c2c(Nc3ccccc3C)sc(C(=O)c3ccccc3)c2N)cc1,6.3µM*,-1%
CC(C)c1ccccc1NC(=O)COc1ccc2c(=O)c(Oc3ccc4ccccc4c3)coc2c1,32µM*,-3%
CCOc1cc(/C=N/NC(=O)CSc2nnc(C)s2)ccc1OCc1ccccc1Cl,14%,-2%
COc1cc(Cl)c(C)cc1NC(=O)CSc1ncc(S(=O)(=O)c2ccc(C(C)(C)C)cc2)c(=O)[nH]1,10%,28µM*
Nc1cccc2c(N)cccc12,2%,-5%
COc1cc(OC)c(NC(=O)N2CC=C(c3c[nH]c4ccccc34)CC2)cc1Cl,20µM*,-9%
O=C1CC(c2cc(F)cc(F)c2)c2cc3c(cc2N1)OCO3 (stereo not given),-2%,-5%
Cc1[nH]n(-c2ccccc2)c(=O)c1C(C[N+](=O)[O-])c1ccc(Cl)cc1 (stereo not given),4%,-9%
C=CCNC(=O)/C(C#N)=C\c1cc(Cl)c(O)c(OCC)c1,-4%,-1%
O=C(Nc1nc(-c2ccncc2)cs1)C1c2ccccc2Oc2ccccc21,?,-10%
COc1ccc(NC(=O)Cn2c(=O)n(Cc3ccccc3OC)c(=O)c3cccnc32)cc1Cl,1%,-3%
COc1ccc(Nc2nc(-c3cc4cccc(OC)c4oc3=O)cs2)cc1,?,0%
COc1ccc(-n2nc(-c3ccc(C)cc3)c3cnc4cc(F)c(F)cc4c32)cc1,-10%,-2%
N#Cc1c(-c2ccccc2)cc(-c2ccccc2)nc1SCC(O)CS(=O)(=O)Cc1ccc(Cl)cc1 (stereo not given),7.9µM*,-5%
Cc1ccc(C(=O)COC(=O)c2cc(-c3ccc(Cl)cc3)nc3ccccc23)cc1,-1%,-1%
O=C(c1cc(-c2cccs2)nc2ccccc12)N1CCN(S(=O)(=O)c2ccccc2)CC1,?,-4%
COc1cccc(OCc2nc3ccccc3n2CCOc2ccccc2C)c1,7%,-6%
SMILES,Cruzain inh noDet,Cruzain inh Det
Nc1c(C(=O)NCc2ccc(Cl)cc2)sc2nc(-c3ccc(F)cc3)ccc12,10µM*,13µM*
COc1ccc(OC)c(-c2csc(NC(=O)CSc3ccccc3)n2)c1,4%,-6%
CCN(CC)C(=O)c1ccc2c(c1)N(Cc1ccc(C(F)(F)F)cc1)C(=O)c1ccccc1S2,?,-17%
COc1ccccc1-c1cc(N(C)Cc2ccco2)ncn1,-13%,-6%
O=C(Nc1ccc(O)c(-c2nc3ccccc3o2)c1)C1(c2ccc(Cl)cc2)CCCC1,5µM*,7%
Cc1ccc(Cl)cc1NC(=O)CSc1ccc(C(=O)O)cn1,2%,-3%
Cc1nnc(NC(=O)C2c3ccccc3Oc3ccccc32)s1,8%,-5%
COc1ccccc1C(=O)Nc1nnc(SCC(=O)Nc2ccc3c(c2)oc2ccccc23)s1,13µM*,2%
COc1ccc(C(=O)Nc2noc3ccccc23)cc1,-7%,-4%
CN(C)c1ncc2nc(-c3cccc(C#N)c3)c(=O)n(C)c2n1,-1%,-2%
CC1CCCC(NC(=O)Cc2ccc(Br)cc2)C1C (stereo not given),?,25µM*
CC(C)[C@H](NC(=O)c1ccccc1)C(=O)OCC(=O)Nc1ccc(Cl)cc1C(F)(F)F,-2%,-3%
CC(C)(C)c1ccc(C(=O)NC(Cc2c[nH]c3ccccc23)C(=O)OCC(=O)c2ccc(Br)cc2)cc1 (stereo not given),10µM*,-4%
